# Laboratory results as given in PubChem BioAssay (NCI).
# Compounds without any hit were thinned out: in the full panel of roughly 83,000, 20% have a hit.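 How to read the values: 0–100, growth inhibition (40 = 60% inhibited); 0, no net growth; -100 to 0, cell death (-40 = 40% of starting cells died; -100 = all dead).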 The source made the active and inactive calls.
# System: SK-MEL-5 melanoma
# Test: NCI-60 one-dose screen, 48 h (100 = growth as untreated, 0 = no growth, -100 = all killed)
# Conditions: 10 µM unless noted
# Description: Growth inhibition of the SK-MEL-5 human tumor cell line is measured as a screen for anti-cancer activity. Cells are grown in 96 well plates and exposed to the test compound for 48 hours. Compounds are tested at a single concentration, which is 10^-5 M for most compounds. The reported endpoint is percent growth (GI% or GIPRCNT), where numbers from 0 - 100% represent growth inhibition, and numbers from -100% - 0 represent cell death. For example, a value of 40 represents 60% growth inhibition. A value of 0 means no net growth occurred over the course of the experiment. A value of -40 indicates 40% of cells at the beginning of the experiment died by the end of the experiment. A value of -100 means all cells are dead at the end of the experiment.
# NCI-60 Human Tumor Cell Lines Screen was performed using the standard one-dose NCI protocol, which is described in more detail at https://dtp.cancer.gov/discovery_development/nci-60/default.htm.
# Compounds with GIPRCNT values below 10 were considered active. Activity score was based on GIPRCNT using the following formula: […]
# Score is 0 for GIPRCNT values of 100 or above, 50 for GIPRCNT values of 0, and 100 for GIPRCNT values of -100.
row,SMILES,growth
1,CN(O)c1nc(N(C)O)nc(N2CCOCC2)n1,34.2% (inactive)
2,COC(=O)c1c2c(c(C)[n+]([O-])c1C)C(=O)C(NCc1ccc(Br)cc1)=CC2=O,-93.1% (active)
3,O=c1nc2sc3nc4ccccc4cc3cc-2s1,100% (inactive)
4,CCCCC1COc2cccc3c2N1C=C/C3=C\C(=O)N(C)c1ccccc1 (stereo not given),13.4% (inactive)
5,O=Cc1cc2ccccc2nc1Nc1nccs1,82.2% (inactive)
6,c1ccc(CNc2nc(Nc3ccccc3)nc3ccccc23)cc1,54.8% (inactive)
7,Cc1ccc(OCCCCCCNCCO)c(C)c1,-58.3% (active)
8,O=C(c1ccccc1)N(CCc1ccc(Cl)cc1)C(=S)N(C(=O)c1ccccc1)c1ccccc1,95.9% (inactive)
9,O=C(NC1C(O)OC(CO)C(O)C1O)NS(=O)(=O)c1ccc(Cl)cc1 (stereo not given),104% (inactive)
10,COc1cc(CNC(=O)c2ccsc2Nc2ccnc(C(F)(F)F)c2)ccc1O,98.2% (inactive)
11,O=Cc1c(OCc2cnnn2CC(=O)Nc2ccc(Cl)cc2)ccc2ccccc12,100% (inactive)
12,COc1ccc2sc3c(NCCCN)nc4ccccc4c3c(=O)c2c1,84.3% (inactive)
13,Cc1ccc(Cc2cnc(NC(=O)CN3C(=O)/C(=C\c4ccccc4)SC3=S)s2)cc1,102% (inactive)
14,O=NN(C(=O)NC1CCC(C(=O)O)CC1)C1CCC(C(=O)O)CC1 (stereo not given),104% (inactive)
15,C[n+]1c2ccccc2nc2ccc(NCCO)cc21,98% (inactive)
16,CC(C)C[C@H](C(=O)N[C@@H](C)C(N)=O)N1CC=CCN(O)S1(=O)=O,106% [5 µM] (inactive)
17,COC(=O)/C(CCC=C(C)C)=C1\[C@@H](OC(C)=O)C[C@@]2(C)[C@H]1CC(=O)[C@H]1[C@@]3(C)CC[C@H](NCc4ccccc4)[C@@H](C)[C@@H]3CC[C@@]12C,89.6% (inactive)
18,Cn1nc(C(C)(C)C)cc1NC(=O)Cc1ccc(/C=C2\C(=O)Nc3ccccc32)cc1,5.57% (active)
19,COc1ccc(C2C3=C(COC3=O)N(CCO)c3cc4c(cc32)OCCO4)cc1 (stereo not given),60.8% (inactive)
20,CCOc1cccc(/C=N\Nc2nc(=O)cc(C(=O)OC)s2)c1O,79.8% (inactive)

row,SMILES,growth
1,O=C(Nc1ccc(Cl)cc1)c1cc2ccccc2cc1OP(=O)(O)O,3.56% (active)
2,COc1cc(CNC(=O)Cc2ccccc2)ccc1OCc1cn(-c2ccc(F)cc2)nn1,89.1% (inactive)
3,O=C(NCCCN1CCC(N2CCCCC2)CC1)C1=Cc2cc(Br)ccc2OC1,68% (inactive)
4,CCOC(=O)c1cc2c(n1Cc1cc(OC)c(OC)c(OC)c1)-c1oncc1CCC2,8.95% (active)
5,Cc1ccc2[nH]c(=O)cc(-n3nncc3Cn3c4ccccc4c4ccccc43)c2c1,94.5% (inactive)
6,O=C(Nc1ccc(-c2nc3cc4ccccc4cc3[nH]2)cc1)c1cccc(Br)c1,37.1% (inactive)
7,COc1ccc(/C=C2\CCC/C(=C\c3ccc(OC)c(OC)c3)C2=O)cc1OC,5.95% (active)
8,COc1c2ccoc2c(/C=C/C=O)c2oc(-c3ccccc3)cc(=O)c12,48.6% (inactive)
9,COc1cc2cc3c(=O)n4c(cc5cc(OC)ncc54)c(=O)n3c2cn1,109% (inactive)
10,CCCCCCc1cc2cc(-c3csc(/C=C/c4ccccc4)n3)c(=O)oc2cc1O,-93.6% (active)
11,CC[C@]1(O)C[C@@H]2CN(CCc3c([nH]c4ccccc34)[C@@](C(=O)OC)(c3cc4c(cc3OC)N(C)[C@H]3[C@@](O)(C(=O)OC)[C@H](OC(C)=O)[C@]5(CC)C=CCN6CC[C@]43[C@@H]65)C2)C1,-54.6% (active)
12,O=C(Nc1nc2c(s1)CCc1c-2c(Br)n(Cc2ccccc2)c1Br)c1ccccc1,41% (inactive)
13,CC1=C(CC(=O)c2cccc([N+](=O)[O-])c2)C(=O)c2ccccc2C1=O,4.78% (active)
14,COc1ccc(C2C3=C(COC3=O)N(CCO)c3cc4c(cc32)CCC4)cc1OC (stereo not given),28% (inactive)
15,COC(=O)/C(CCC=C(C)C)=C1\[C@@H](OC(C)=O)C[C@@]2(C)[C@H]1CC(=O)N[C@H]1[C@@]3(C)CCNC(=O)[C@@H](C)[C@@H]3CC[C@@]12C,95.4% (inactive)
16,O=C1/C(=C/c2ccc(O)cc2)COc2ccc(O)c(O)c21,44.1% (inactive)
17,O=C(Nc1ccc(N2CCNCC2)cc1)c1[nH]ncc1Nc1ncnc2sc3c(c12)CCC3,-97.4% (active)
18,COc1ccc(Cn2c(Br)c3c(c2-c2cc(OC)c(OC)c(OC)c2)CCc2sc(NC(C)=O)nc2-3)cc1,16.6% (inactive)
19,COc1ccc(-c2nc(-c3ccccc3)c(-c3ccccc3)[nH]2)cc1OC1CCCCC1,93.6% (inactive)
20,COc1cc(OC)cc(N2C(=O)N(Cc3ccc(C(C)(C)C)cc3)c3ccccc3S2(=O)=O)c1,85.8% (inactive)
